Experimental findings from PubChem BioAssay (NCATS) are described below.

The structures appear in SMILES notation. Values without a mark were called inactive. Inconclusive results are not listed. Activity calls are given as the source filed them. Unless noted, the call rests on the fitted dose curve; in most records, active means well fitted curve in the direction sought with a large enough effect; inconclusive means small, poorly fitted or top-dose-only effect, or another doubt; inactive means no such curve, though single readings can be large; an effect the other way counts as inactive or inconclusive.

A short description of assay [1]: Cell Viability - Jurkat (AID 426;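 active means dose-dependent loss of cell ATP signal giving a full or clear fitted curve, ranked by lower potency value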; further: potency means the concentration at half of the fitted maximal effect). Particulars: qHTS. The method, boiled down: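 qHTS, 1536-well; Jurkat E6-1, 5000 cells/well, complete medium; cpd 40 hr, 37 °C; CellTiter-Glo 20 min RT; luminescence. AC50 by Hill fit.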
(In qHTS, concentration-response curves come from the screen itself.)

Assay [2] is described as follows: Cell Viability - Hek293 (AID 427;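 active means compounds whose dose-response curve shows a full or clear partial loss of cell viability, called from curve shape rather than a numeric limit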;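 further: potency means the concentration at half of the fitted maximal effect; cells exposed to compound for 40 hours at 37 °C before reading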). As to conditions: qHTS. The essentials:
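HEK293 cells in complete medium were exposed to compound for 40 hr at 37 °C, then cellular ATP was read by CellTiter-Glo luminescence. Data were normalized to DMSO (basal) and 100 uM tamoxifen (100% inhibition), and AC50 came from Hill fits.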

Assay [3] in a line: Cell Viability - SH-SY5Y (AID 544).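 Further: 0% = DMSO alone and -100% = 100 µM tamoxifen; nearly all actives have a fitted effect of over 55% in size.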 Particulars: SH-SY5Y neuroblastoma cell viability; viability change, negative = cytotoxic: at 92.2 µM (top of the series). The method, boiled down: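 Luminescent ATP read-out (CellTiter-Glo) measures loss of viable SH-SY5Y neuroblastoma cells after 40 hr compound exposure at 37 °C. AC50 values derive from standard Hill modelling of qHTS concentration-response data.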

Assay [4] has as its target Glucocorticoid receptor (Homo sapiens) (UniProt P04150). The assay is described as follows: qHTS assay for small molecule agonists of glucocorticoid receptor signaling (AID 588532; active means well fitted curve in the direction sought with a large enough effect in the signal ratio, with a control signal flat; the % refers to the signal ratio;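 further: 100% = dexamethasone at 0.1 µM and 0% = DMSO only wells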). Particulars: HeLa MMTV-bla, beta-lactamase ratio, agonist, 18 h; active compounds read high; percent of dexamethasone control, DMSO zero. The essentials: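 Using MMTV-bla HeLa cells in medium with 1% stripped FBS and 25 mM HEPES, compounds were titrated and incubated overnight-length (18 h). Beta-lactamase cleavage of CCF4 was quantified by dual-emission fluorescence.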

Assay [5] concerns the target Vitamin D3 receptor (Homo sapiens) (UniProt P11473). In words: qHTS assay for small molecule antagonists of vitamin D receptor signaling (AID 588541; calls by dose curve;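 further: receptor activated by calcitriol during compound treatment; on the % scale 0 is the no-effect control and ±100 the full control effect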). As to conditions: HEK293T VDR-UAS-bla, beta-lactamase ratio, antagonist mode; series mostly up to 76.7 µM. The essentials: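 Antagonist-mode beta-lactamase reporter assay: HEK293T VDR-UAS-bla cells were exposed to titrated compound alongside 1-alpha,25-dihydroxyvitamin D3 at 3 nM final for 16 h. Values were normalized to the 50 nM agonist control and DMSO basal, with IC50 and efficacy from Hill equation fits.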

Assay [6] has the same target. In words: qHTS assay for small molecule agonists of vitamin D receptor signaling (AID 588543; calls by dose curve;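 further: 0% = DMSO basal and 100% = reference agonist control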). As to conditions: HEK293T VDR-UAS-bla, beta-lactamase ratio, 16 h; series mostly up to 76.8 µM. The method, boiled down:
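β-lactamase reporter, VDR-UAS-bla HEK293T, agonist mode. Cells plated 5 h at 37 °C, compound titration 16 h at 37 °C, CCF4 dye 2 h RT, ratio 460/530 nm. Hill fit → EC50, efficacy vs 50 nM 1α,25-(OH)2D3.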

In assay [7] the target is Thyroid hormone receptor beta (Homo sapiens) (UniProt P10828). In words: qHTS assay for small molecule agonists of thyroid hormone receptor beta signaling (AID 588545; calls by dose curve). Particulars: TR-UAS-bla GripTite HEK 293, beta-lactamase ratio, agonist mode, 18 h; series mostly up to 76.7 µM. The method, boiled down: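 Cells (2500/well) were seeded, incubated 4 hrs at 37 C, dosed with a compound series, incubated 18 hrs, loaded with CCF4 dye for 2 hrs at RT, then read for fluorescence. Data were scaled between DMSO (0%) and 10 nM T3 (100%).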
Sequence of Thyroid hormone receptor beta (Homo sapiens) (P10828 whole entry, looked up): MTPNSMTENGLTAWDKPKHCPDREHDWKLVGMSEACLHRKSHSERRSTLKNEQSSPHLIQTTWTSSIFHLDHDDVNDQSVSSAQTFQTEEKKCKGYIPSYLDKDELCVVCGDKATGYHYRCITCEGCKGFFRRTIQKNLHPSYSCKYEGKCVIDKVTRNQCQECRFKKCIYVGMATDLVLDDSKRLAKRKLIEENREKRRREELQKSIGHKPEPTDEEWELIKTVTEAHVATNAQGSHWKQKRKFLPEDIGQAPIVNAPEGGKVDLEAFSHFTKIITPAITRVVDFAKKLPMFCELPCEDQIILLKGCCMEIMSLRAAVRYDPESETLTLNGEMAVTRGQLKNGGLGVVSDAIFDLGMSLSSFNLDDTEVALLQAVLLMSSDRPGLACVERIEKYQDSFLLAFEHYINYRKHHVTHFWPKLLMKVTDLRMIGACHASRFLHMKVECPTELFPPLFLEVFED

Assay [8] addresses Voltage-gated inwardly rectifying potassium channel KCNH2 (Homo sapiens) (UniProt Q12809). In words: qHTS Assay for Small Molecule Inhibitors of the Human hERG Channel Activity (AID 588834).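 Further: top concentration of the series differs between compounds; on the % scale 0 is the no-effect control and ±100 the full control effect; lower thallium flux fluorescence means stronger hERG block; nearly all actives have a fitted effect of over 50% in size.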 As to conditions: U2OS BacMam hERG, FluxOR thallium flux fluorescence; series mostly up to 92.2 µM. The essentials:
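Concentration-response qHTS measuring drop in thallium-sensitive dye signal. U2OS cells carrying BacMam hERG; compound exposure ~10 min, then stimulation buffer and 2 min read at 1 sec intervals.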

Assay [9] is described as follows: qHTS assay for small molecule activators of the p53 signaling pathway (AID 651743; active means well fitted activation curve with a large enough effect in the signal ratio, not every such curve was filed as active; the % refers to the signal ratio; further: % of control where 0% means no effect). Particulars: HCT-116 p53RE-bla, beta-lactamase FRET ratio, 16 h; activation: active compounds read high. The method, boiled down: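 Read-out is fluorescence intensity from the LiveBLAzer B/G FRET substrate, added for 2 hours at room temperature after HCT-116 p53RE-bla cells had been incubated with compounds for 16 hours at 37 C.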

The nature of assay [10]: qHTS assay for small molecule activators of the nuclear factor-kappa B (NF-kB) signaling pathway (AID 651749; active means well fitted activation curve with a large enough effect in the signal ratio; the % refers to the signal ratio; further: % of control where 0% means no effect). As to conditions: NF-kB-bla ME-180 cells, beta-lactamase FRET ratio, 16 h; active compounds read high. The method, boiled down:
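Readout: beta-lactamase reporter driven by an NF-kB response element, detected fluorescently as loss of FRET. Cells were the ME-180 line, treated 16 hr at 37C with pin-transferred compound.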

Assay [11] can be described thus: qHTS assay for small molecule disruptors of the mitochondrial membrane potential - 1 hr assay (AID 651754; calls by dose curve; further: on the % scale 0 is the no-effect control and ±100 the full control effect; nearly all actives have a fitted effect of over 35% in size). As to conditions: series mostly up to 92.2 µM. The method, boiled down:
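HepG2, 2,000 cells/well, overnight attachment; cpd or DMSO 1 hr, 37C/5% CO2; Mito-MPS dye 30 min, 37C; fluorescence monomer (490/535) and aggregate (540/590).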

Assay [12] deals with Tumor necrosis factor (Homo sapiens) (UniProt P01375). The assay is described as follows: qHTS assay to identify small molecules that stimulate Tumor Necrosis Factor-alpha (TNF-alpha) secretion (AID 651757; active means well fitted curve in the direction sought with a large enough effect in the signal ratio; the % refers to the signal ratio; further: 0% is about no effect). As to conditions: Human cells, HTRF 665/615 ratio; series mostly up to 92.2 µM. The essentials:
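Read-out is HTRF, a TR-FRET sandwich of cryptate- and XL665-labeled anti-TNF-alpha antibodies detecting cytokine secreted by THP-1 cells. Cells had been incubated with test compounds at 37 C for 17 hrs beforehand.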

Assay [13] has as its target Nuclear receptor ROR-gamma (Homo sapiens) (UniProt P51449). In words: qHTS assay for small molecule antagonists of the retinoid-related orphan receptor gamma (ROR-gamma) signaling pathway (AID 651802).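 Further: luciferase reporter luminescence driven by ROR response element; on the % scale 0 is the no-effect control and ±100 the full control effect; nearly all actives have a fitted effect of over 60% in size.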 Particulars: ROR-gamma antagonist cell reporter assay; series mostly up to 92.2 µM. The essentials:
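CHO, TET-inducible ROR + RORE-LUC reporter, 1536-well qHTS. Compound pinned, doxycycline added, 16hr 37C/5% CO2. ONE-Glo, 30 min RT, luminescence; signal drop scored as antagonism.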

The nature of assay [14]: qHTS assay for small molecule antagonists of the retinoid-related orphan receptor gamma (ROR-gamma) signaling pathway - cell viability counter screen (AID 720652; active means well fitted curve in the direction sought with a large enough effect in the repeat runs; an effect the other way counts as inactive or inconclusive;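 further: compound exposure lasted 16 hr before ATP read; on the % scale 0 is the no-effect control and ±100 the full control effect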). Particulars: RORgamma reporter cell line viability counter screen; series mostly up to 92.2 µM. The method, boiled down:
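Luminescence from CellTiter-Glo after 30 min at room temperature reported cellular ATP as the cytotoxicity measure. Cells were the CHO reporter line with doxycycline-induced ROR-gamma expression, exposed to compound for 16 hr at 37 C.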

Assay [15] is described as follows: qHTS assay for small molecule activators of the human pregnane X receptor (PXR) signaling pathway (AID 720659; call rule not given here; further: 0% is about no effect). As to conditions: DPX-2 HepG2 CYP3A4-luciferase, 24 h; series mostly up to 92.3 µM.
The nature of assay [16]: Cell Viability - NIH 3T3 (AID 541).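 Further: plate controls were DMSO alone for no effect and tamoxifen positive control for full effect; nearly all actives have a fitted effect of over 25% in size.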 As to conditions: NIH 3T3 cell viability, qHTS; activity change, negative = cytotoxicity: at 92.2 µM (top of the series). The method, boiled down:
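Luminescent ATP signal (CellTiter-Glo) served as the viability read-out after NIH 3T3 cells were exposed to compounds over a concentration range for 40 hr at 37 °C. Hill-equation modelling of concentration-response data gave AC50.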

Assay [17] in a line: Cellular Toxicity (caspase-3) MRC-5 (AID 659). Particulars: MRC-5 cells, luminescence, normalized: DMSO 0%, 10 µM staurosporine 100%; series mostly up to 91.7 µM. The method, boiled down:
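Concentration-dependent caspase 3/7 activation is measured in human normal lung fibroblasts (MRC-5) following 16-hour treatment. AC50 values come from standard Hill-equation modeling of luminescence normalized to DMSO and 10 uM staurosporine.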

Assay [18] is described as follows: qHTS assay for small molecule agonists of the antioxidant response element (ARE) signaling pathway (AID 651741; active means well fitted activation curve with a large enough effect in the signal ratio; the % refers to the signal ratio; further: potency means the concentration at half of the fitted maximal effect; on activation: % of control where 0% means no effect). As to conditions: HepG2 ARE-bla reporter, beta-lactamase FRET ratio, 16 h; series mostly up to 96 µM. The method, boiled down:
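Quantitative HTS in HepG2 cells stably expressing an ARE-beta-lactamase reporter; 16 h compound exposure at 37 C, followed by 2 h room-temperature incubation with LiveBLAzer B/G FRET substrate and fluorescence measurement.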

A short description of assay [19]: Cellular Toxicity (caspase-3) BJ (AID 658). As to conditions: BJ fibroblasts, luminescence; Potency: caspase-3 activation; series mostly up to 91.7 µM. The essentials: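 Readout: Caspase-Glo 3/7 luminescence increase in BJ cells after 16 hr treatment at 37 °C. Staurosporine and tamoxifen served as positive controls; AC50 values came from Hill modelling of data normalized to DMSO and 10 uM staurosporine.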

The target of assay [20] is Cytochrome P450 3A4 (Homo sapiens) (UniProt P08684). The assay is described as follows: qHTS Assay for Inhibitors and Substrates of Cytochrome P450 3A4 (AID 884). Further: on the % scale 0 is the no-effect control and ±100 the full control effect; nearly all actives have a fitted effect of over 50% in size. Particulars: recombinant CYP3A4, Luciferin-PPXE luminescence; series mostly up to 57.1 µM. The essentials:
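20 nM human CYP3A4 with 25 uM Luciferin-PPXE (at KM) in 200 mM KPO4, preincubated 10 min with compound; NADPH regeneration started a 60 min RT reaction. Luciferin detected by luminescence, normalized to 57 uM ketoconazole as full inhibition.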

Sequence of Tumor necrosis factor (Homo sapiens) (P01375 whole entry, looked up): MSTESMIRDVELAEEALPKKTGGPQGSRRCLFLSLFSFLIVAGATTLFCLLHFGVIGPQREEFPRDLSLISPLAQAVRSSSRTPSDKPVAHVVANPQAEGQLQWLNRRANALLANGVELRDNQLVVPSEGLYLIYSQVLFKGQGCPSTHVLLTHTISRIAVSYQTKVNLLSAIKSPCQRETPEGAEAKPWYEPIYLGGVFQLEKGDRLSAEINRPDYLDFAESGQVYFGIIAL
Sequence of Glucocorticoid receptor (Homo sapiens) (P04150 whole entry, looked up): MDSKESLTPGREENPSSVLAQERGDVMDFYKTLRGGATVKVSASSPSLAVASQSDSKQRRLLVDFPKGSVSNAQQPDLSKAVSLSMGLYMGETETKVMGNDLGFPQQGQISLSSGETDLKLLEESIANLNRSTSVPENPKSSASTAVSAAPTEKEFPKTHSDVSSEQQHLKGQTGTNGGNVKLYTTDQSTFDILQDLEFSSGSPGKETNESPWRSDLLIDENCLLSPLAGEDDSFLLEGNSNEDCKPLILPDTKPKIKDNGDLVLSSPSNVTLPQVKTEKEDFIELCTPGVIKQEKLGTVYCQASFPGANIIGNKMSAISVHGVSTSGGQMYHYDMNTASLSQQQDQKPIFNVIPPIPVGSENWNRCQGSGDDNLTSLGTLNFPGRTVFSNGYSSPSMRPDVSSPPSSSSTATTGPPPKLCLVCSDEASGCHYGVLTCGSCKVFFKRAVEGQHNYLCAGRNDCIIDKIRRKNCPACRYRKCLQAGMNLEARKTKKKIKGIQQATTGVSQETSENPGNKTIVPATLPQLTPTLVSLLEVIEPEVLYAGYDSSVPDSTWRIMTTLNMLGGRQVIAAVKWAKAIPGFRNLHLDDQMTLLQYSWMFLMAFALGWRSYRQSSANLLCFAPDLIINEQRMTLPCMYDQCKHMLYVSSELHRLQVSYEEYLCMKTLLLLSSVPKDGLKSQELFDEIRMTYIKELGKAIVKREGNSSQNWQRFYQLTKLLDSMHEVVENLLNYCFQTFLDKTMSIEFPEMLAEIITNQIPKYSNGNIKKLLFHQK
Sequence of Vitamin D3 receptor (Homo sapiens) (P11473 whole entry, looked up): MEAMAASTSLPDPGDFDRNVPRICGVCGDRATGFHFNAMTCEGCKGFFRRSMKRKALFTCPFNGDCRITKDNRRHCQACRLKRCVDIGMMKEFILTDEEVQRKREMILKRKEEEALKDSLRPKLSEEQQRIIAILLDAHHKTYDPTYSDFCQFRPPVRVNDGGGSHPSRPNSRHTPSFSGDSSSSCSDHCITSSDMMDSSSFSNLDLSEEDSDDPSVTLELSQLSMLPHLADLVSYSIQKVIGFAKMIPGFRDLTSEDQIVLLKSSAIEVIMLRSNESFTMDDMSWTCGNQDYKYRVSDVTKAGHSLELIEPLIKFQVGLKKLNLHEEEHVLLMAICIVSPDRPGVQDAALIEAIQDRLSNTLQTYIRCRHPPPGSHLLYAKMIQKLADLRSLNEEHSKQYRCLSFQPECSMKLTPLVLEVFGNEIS
Sequence of Voltage-gated inwardly rectifying potassium channel KCNH2 (Homo sapiens) (Q12809 whole entry, looked up): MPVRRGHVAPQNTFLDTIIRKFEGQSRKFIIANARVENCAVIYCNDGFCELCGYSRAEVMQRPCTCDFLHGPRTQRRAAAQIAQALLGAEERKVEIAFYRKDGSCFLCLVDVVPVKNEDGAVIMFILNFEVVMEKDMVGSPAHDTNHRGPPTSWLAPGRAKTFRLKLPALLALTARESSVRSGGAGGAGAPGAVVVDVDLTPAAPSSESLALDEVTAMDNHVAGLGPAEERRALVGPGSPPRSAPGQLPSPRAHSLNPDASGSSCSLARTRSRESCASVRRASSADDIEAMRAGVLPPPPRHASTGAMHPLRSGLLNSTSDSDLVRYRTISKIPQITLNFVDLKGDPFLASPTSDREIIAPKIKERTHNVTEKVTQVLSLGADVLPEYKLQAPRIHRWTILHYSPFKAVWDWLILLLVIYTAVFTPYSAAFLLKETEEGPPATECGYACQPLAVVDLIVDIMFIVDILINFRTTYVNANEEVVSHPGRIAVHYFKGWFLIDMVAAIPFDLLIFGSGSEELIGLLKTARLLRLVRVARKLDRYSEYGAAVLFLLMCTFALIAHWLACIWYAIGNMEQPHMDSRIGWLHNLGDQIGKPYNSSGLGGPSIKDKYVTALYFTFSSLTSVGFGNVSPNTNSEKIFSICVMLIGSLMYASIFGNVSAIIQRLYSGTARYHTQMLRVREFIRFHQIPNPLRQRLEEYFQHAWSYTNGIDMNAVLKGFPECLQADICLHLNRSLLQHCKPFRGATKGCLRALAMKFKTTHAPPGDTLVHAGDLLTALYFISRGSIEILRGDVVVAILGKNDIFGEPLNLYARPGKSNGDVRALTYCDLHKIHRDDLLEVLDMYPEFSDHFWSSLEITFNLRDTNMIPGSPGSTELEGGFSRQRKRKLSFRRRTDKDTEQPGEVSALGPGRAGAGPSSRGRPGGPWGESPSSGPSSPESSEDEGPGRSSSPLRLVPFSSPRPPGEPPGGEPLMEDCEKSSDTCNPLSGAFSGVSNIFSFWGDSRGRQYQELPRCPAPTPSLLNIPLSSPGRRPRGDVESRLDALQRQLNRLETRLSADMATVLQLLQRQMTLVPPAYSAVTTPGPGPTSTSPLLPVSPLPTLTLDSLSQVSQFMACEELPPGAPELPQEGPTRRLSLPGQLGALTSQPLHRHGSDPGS
Sequence of Nuclear receptor ROR-gamma (Homo sapiens) (P51449 whole entry, looked up): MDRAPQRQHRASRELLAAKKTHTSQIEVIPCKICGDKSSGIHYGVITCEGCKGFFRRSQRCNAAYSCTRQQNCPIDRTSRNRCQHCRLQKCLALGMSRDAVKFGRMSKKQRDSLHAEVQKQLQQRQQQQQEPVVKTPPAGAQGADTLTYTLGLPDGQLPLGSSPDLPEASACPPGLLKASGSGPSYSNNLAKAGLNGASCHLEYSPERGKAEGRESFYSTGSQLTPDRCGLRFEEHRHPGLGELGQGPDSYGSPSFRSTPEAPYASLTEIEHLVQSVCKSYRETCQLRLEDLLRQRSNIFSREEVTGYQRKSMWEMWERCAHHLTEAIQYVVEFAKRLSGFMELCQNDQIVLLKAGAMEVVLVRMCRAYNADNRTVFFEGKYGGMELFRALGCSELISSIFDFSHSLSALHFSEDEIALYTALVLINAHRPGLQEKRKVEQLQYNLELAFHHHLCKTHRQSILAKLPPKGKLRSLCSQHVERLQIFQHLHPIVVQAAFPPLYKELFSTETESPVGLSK
Sequence of Cytochrome P450 3A4 (Homo sapiens) (P08684 whole entry, looked up): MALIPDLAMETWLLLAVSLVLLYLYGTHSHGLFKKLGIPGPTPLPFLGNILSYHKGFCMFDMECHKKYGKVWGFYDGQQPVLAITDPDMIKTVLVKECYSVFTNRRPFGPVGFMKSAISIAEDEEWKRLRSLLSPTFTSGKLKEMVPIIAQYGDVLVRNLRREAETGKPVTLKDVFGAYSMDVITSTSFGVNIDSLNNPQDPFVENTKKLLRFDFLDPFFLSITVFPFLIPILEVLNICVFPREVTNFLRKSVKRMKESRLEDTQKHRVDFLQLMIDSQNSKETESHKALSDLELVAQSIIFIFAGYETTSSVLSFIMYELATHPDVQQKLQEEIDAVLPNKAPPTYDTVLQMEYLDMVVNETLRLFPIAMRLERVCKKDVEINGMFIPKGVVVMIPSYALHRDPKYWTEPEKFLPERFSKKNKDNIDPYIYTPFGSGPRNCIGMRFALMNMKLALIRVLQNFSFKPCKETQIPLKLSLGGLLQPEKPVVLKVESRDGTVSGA

As for `Cc1ccc(N)cc1[N+](=O)[O-]`, the Potency in assay [1] and in assay [2] was over 92 µM each time. For the same compound, the Potency entry in [3], in [5], in assay [6], in [7], in assay [8] and in [11] was “inactive” in each case. The Potency entry in assay [12], in [13] and in assay [14] was “inactive” each time. Also, the activation is 0.881% in [4], -0.0251% in [9] and 0.0603% in [10]. The compound was called inactive in [15].

In the case of `Cc1ccc2ccc3cccc4ccc1c2c34`, the Potency was over 92 µM in assay [1], over 92 µM in assay [2] and 59.6 µM (active) in assay [18]. Besides, the activity change, negative = cytotoxicity in [16] is -8.7%. Also, the Potency entry in assay [3], in assay [7] and in assay [12] was “inactive” throughout. Further, the result in assay [17] and in [15] was inactive. The activation was -3.78% in assay [4] and -0.92% in assay [10].

In the case of `Cc1c(N)cccc1Cl`, the Potency in [1] and in [2] was over 92 µM each time. Moreover, the activity change, negative = cytotoxicity in assay [16] was -0.783%. Also, the Potency result in assay [3], in assay [19], in [5], in assay [6], in [7] and in [8] was “inactive” each time. The Potency entry in assay [18], in assay [11], in [12], in [13] and in [14] was “inactive” throughout. Also, the activation in [4] was -4.07%; in assay [9] it was -0.236%; in assay [10], 0.113%. Besides, the result in [15] was inactive.

For `Cc1cccnc1`, the Potency in assay [1] and in [2] was over 92 µM in each case. For the same compound, the activity change, negative = cytotoxicity in assay [16] is -24.9%. For the same compound, the Potency result in [3], in [5], in assay [6], in assay [8], in assay [18] and in assay [11] was “inactive” in each case. In addition, the Potency entry in assay [12], in assay [13] and in assay [14] was “inactive” each time. Further, the call in assay [17] and in assay [15] was inactive. Also, in assay [10], the activation is -0.701%.

For `CCNC(=S)NCC`, the Potency in assay [1] and in assay [2] was over 92 µM throughout. In addition, the Potency result in assay [3], in assay [5], in assay [6], in [8], in [18] and in assay [11] was “inactive” throughout. In addition, the Potency result in [12], in assay [13] and in assay [14] was “inactive” in each case. Also, the compound was classed as inactive in [17] and in [15]. Also, the activation was -0.196% in assay [9] and 0.201% in [10].

As to `c1ccc(COCc2ccccc2)cc1`, the Potency in [1] and in assay [2] was over 92 µM in each case. Also, in [16], the activity change, negative = cytotoxicity is -5.87%. Further, the Potency result in assay [3], in assay [19], in assay [20], in [5], in assay [6] and in [7] was “inactive” throughout. Moreover, the Potency result in assay [8], in assay [18], in assay [11], in [12], in assay [13] and in [14] was “inactive” throughout. For the same compound, the activation was -1.51% in assay [9] and 0.253% in assay [10].

Consider `CCCCC(CC)COCCCN` (centres undefined), for which the Potency in [1] and in assay [2] was over 92 µM each time. Further, the activity change, negative = cytotoxicity in [16] was -23.1%. Besides, the Potency result in assay [3], in assay [7], in assay [8], in assay [18], in assay [12] and in assay [14] was “inactive” each time. In addition, the result in [17] and in [15] was inactive. Besides, the activation is -4.42% in [4] and -2.34% in assay [9].
